{"source": "PubChem BioAssay (EPA / NIEHS)", "note": "Calls of active or inactive are those of the source. The calls were made as follows: active = hit-call score of the fitted dose curve at least 0.9, where 1 is the maximum; inactive = score below 0.9."}
{"test": "CCTE_Shafer_MEA_acute_per_burst_spike_number_mean: CCTE's Neural Acute Assay for Average Number of Spikes Per Burst, Shafer Lab (AID 2284015);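 also: hits are decreases in mean spikes per burst versus baseline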", "procedure": "CCTE_Shafer_MEA_acute assay is conducted using Axion Biosystems 48 well microelectrode array (MEA) plates and Maestro recording system. Each well of the MEA plate contains a grid of 16 microelectrodes embedded in the culture surface. Electrically active cells, such as neurons, can be cultured over the electrodes, and electrical activity in these cells can be recorded extracellularly. The spontaneous firing of neurons is captured from each electrode on a microsecond timescale providing both temporally and spatially precise data. […] The CCTE_Shafer_MEA_acute assay uses primary cultures of rat cortical neurons. As these cultures mature over time, neural networks develop functional activity and form cohesive networks in which electrical activity can be highly coordinated. Baseline 40-minute recordings are made on days post-plating 13 or 15, followed by a secondary 40-minute recording after chemical exposure.CCTE_Shafer_MEA_acute_per_burst_spike_number_mean is a component of the CCTE_Shafer_MEA_acute assay. It measures the average number of spikes (action potential firings) in a single-electrode burst (temporally-clustered group of spikes) during a recording in a microelectrode array (MEA) using Axion Biosystems Maestro 768 channel amplifier with the AxIS adaptive spike detector. The recordings before and after chemical treatment are used to calculate a percent change in the mean number of spikes per burst in each well.Data from the assay component CCTE_Shafer_MEA_acute_per_burst_spike_number_mean was analyzed into 1 assay endpoint. This assay endpoint, CCTE_Shafer_MEA_acute_per_burst_spike_number_mean, was analyzed in the negative analysis fitting direction relative to DMSO as the negative control and baseline of activity. Using a type of functional reporter, gain or loss-of-signal activity can be used to understand electrical activity.\nSpontaneous activity in the cortical cultures was recorded using an Axion Biosystems Maestro 768 channel amplifier and Axion Integrated Studios (AxIS) v1.8 (or later) software. The amplifier recorded from all channels simultaneously (gain = 1200 x; sampling rate = 12.5 kHz/channel): raw signals were filtered with a Butterworth band-pass filter (300-5000 Hz), which filters out slower local field potentials leaving only fast potentials, i.e., \"spikes\", arising from extracellular currents associated with action potentials (Pine 2006; Wheeler and Nam 2011). On-line spike detection of filtered signals was conducted with the AxIS adaptive spike detector, using a threshold of 8x the root mean squared (rms) noise on each channel. Any electrodes with rms noise levels greater than 5 uV were grounded (e.g., no data were recorded). Once grounded, an electrode was grounded for the duration of the experiment. All recordings were conducted at 37 C. Wells were deemed usable if on the day of the exposure >/= 10 electrodes were active (defined as >/= 5 spikes/min). On DIV 13 or 15, a minimum of three wells from one cortical culture preparation were treated with each compound (0.03-40 uM). Prior to recording baseline activity, each mwMEA plate was placed in the Maestro at 37 C and allowed to sit for 20 min while firing rates stabilized. Baseline activity (40 min) was recorded before the addition of each compound. An additional 40 min of spontaneous activity was recorded in the presence of each compound. Changes in network parameters relative to baseline were assessed following compound treatment."}
{"smiles": "c1ccc(C(O[C@@H]2CCCN(CCc3ccc4c(c3)OCO4)C2)c2ccccc2)cc1", "outcome": "inactive"}
{"smiles": "c1ccc2cc3ccccc3cc2c1", "outcome": "inactive"}
{"smiles": "CCc1ccc(O)c(C(C)(C)C)c1", "AC50": "30.3 µM (active)"}
{"smiles": "COCc1nnc(-c2ccc[n+]([O-])c2)n1-c1c(Cl)c(Cl)cc2[nH]c(=O)c(=O)[nH]c12", "AC50": "8.06 µM (active)"}
{"smiles": "COc1cc2c(c(OC)c1OC)-c1ccc(OC)c(=O)cc1[C@@H](NC(C)=O)CC2", "outcome": "inactive"}
{"smiles": "Cc1ncc([C@@H](CCCCCCc2ccc3c(n2)NCCC3)CC(=O)O)cn1", "outcome": "inactive"}
{"smiles": "CC[C@H](C)C(=O)O[C@H]1C[C@H](O)C=C2C=C[C@H](C)[C@H](CC[C@@H](O)C[C@@H](O)CC(=O)O)[C@H]21", "outcome": "inactive"}
{"smiles": "OC(CCl)CCl", "outcome": "inactive"}
{"smiles": "CCCCC(CC)C(=O)OCCOCCOCCOC(=O)C(CC)CCCC", "note": "(stereo not drawn)", "outcome": "inactive"}
{"smiles": "O=S(=O)(O)c1ccc(N=Nc2c(O)ccc3cc(S(=O)(=O)O)ccc23)cc1", "outcome": "inactive"}
{"smiles": "Cn1c(=O)c2[nH]cnc2n(C)c1=O", "outcome": "inactive"}
{"smiles": "CC(C)C(=O)Nc1ccc([N+](=O)[O-])c(C(F)(F)F)c1", "AC50": "4.66 µM (active)"}
{"smiles": "CCCCCCCC1CCC(=O)O1", "note": "(stereo not drawn)", "outcome": "inactive"}
{"smiles": "CCCCCCCC/C=C\\CCCCCCCC(=O)OC[C@@H](O)[C@H]1OC[C@H](O)[C@H]1O", "outcome": "inactive"}
{"smiles": "CCCc1ccccc1", "outcome": "inactive"}
{"smiles": "OCc1ccccc1", "outcome": "inactive"}
{"smiles": "COc1cc(C(C)C)c2c(c1)S(=O)(=O)N(COc1cc(=O)n3cccc(OCCN4CCCCC4)c3n1)C2=O", "outcome": "inactive"}
{"smiles": "C=CCc1cc(S(=O)(=O)c2ccc(O)c(CC=C)c2)ccc1O", "outcome": "inactive"}
